Source: PubChem (National Center for Advancing Translational Sciences (NCATS))
aGlu spleen mod – inhibitors or activators of human alpha-glucosidase in spleen homogenate; 240,000 compounds, 0.006% hits; Potency, µM (series often up to 79.9 µM), for inactives: at the highest dose activity change, negative = inhibition, hits mostly inhibitors; AID 2112; human spleen homogenate, 4-MU-alpha-glucoside fluorescence; P10253;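 further: 0% = enzyme with vehicle and -100% = no enzyme basal signal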
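Human spleen homogenate (1 ug) with 4-methylumbelliferyl-alpha-D-glucopyranoside (1 mM final) in 50 mM citrate/phosphate pH 5.0, 0.01% Tween-20; 40 min at 37 C. Stopped at pH 10; 4-MU fluorescence Ex 365/Em 440 nm; AC50 by Hill fit.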
Luc counter – blocks Kinase-Glo luciferase, a counter-screen artifact; Q27757; Kinase-Glo luciferase, ATP luminescence, 8 min; Potency, µM (top dose mostly 38.3 µM), inactives show top-dose activity change, negative = inhibition, usual class: inhibitors; 200,000 compounds, 0.28% hits; AID 1379; further: nearly all actives have a fitted effect of over 60% in size
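Substrate mix (final 50 mM imidazole pH 7.2, 50 mM KCl, 7 mM MgCl2, 10 uM ATP, 0.01% Tween 20, 0.05% BSA) plus pin-tool compound, then Kinase-Glo detection mix; 8 min ambient, luminescence read.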
GAA glycogen – GAA glycogen-cleavage inhibition or activation; recombinant GAA, glycogen substrate, Amplex Red glucose oxidase fluorescence; Potency, µM (doses to about 76.4 µM), without a hit: at the highest dose activity change, negative = inhibition, usual class: inhibitors; P10253; AID 2100; 300,000 compounds, 0.38% hits;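 further: 0% = full enzyme reaction and -100% = no-enzyme basal signal; the screen sought inhibitors and activators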
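Recombinant enzyme (4 nM final) with compounds titrated up to 77 uM and bovine liver glycogen (30 ug) in citrate pH 5.0, 0.01% Tween-20, 37 C 40 min. Released glucose detected by Amplex Red/glucose oxidase (Ex 573/Em 610); AC50 from Hill fits.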
N370S GC mod – inhibits or activates N370S mutant glucocerebrosidase | N370S GC spleen homogenate, 4MU-glucoside fluorescence | 330,000 compounds, 0.092% hits | Potency, µM (titrated, usually from 59.4 µM), for inactives: at the highest dose activity change, negative = inhibition, most hits filed as inhibitors;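 further: 0% = full enzyme activity and -100% = no enzyme basal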
Lamin A splicing – changes lamin A minigene splicing in HeLa cells | HeLa LMNA splicing GFP/RFP minigene ratio, 48 h | Potency, µM (top dose mostly 46.1 µM), inactives show at the highest dose ratio change, negative = inhibition, usual class: inhibitors | 200,000 compounds, 0.01% hits | AID 1487; active means well fitted inhibition curve with a large enough effect in the signal ratio, with a control signal flat, not every such curve was filed as active; inconclusive means small, poorly fitted or top-dose-only effect, or effect the other way, or a change in a side signal; the % refers to the signal ratio
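Read-out is the ratio of GFP to DsRed2 object intensity, acquired by 488 nm laser-scanning cytometry on HeLa lamin A-EGFP minigene reporter cells. Compound incubation 48 hrs at 37 °C in Opti-MEM with 2% FBS; DMSO 0.5% final.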
GAA inh – inhibitors of human lysosomal alpha-glucosidase. Potency, µM (doses to about 76.9 µM), for the others: top-dose activity change, negative = inhibition, actives largely listed as inhibitors. 200,000 compounds, 0.005% hits. AID 1466. purified human GAA, 4-MU-alpha-glucoside fluorescence. P10253;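 further: plate controls were uninhibited enzyme wells for no effect and no-enzyme background for full effect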
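Fluorogenic assay: 4 nM human alpha-glucosidase with 400 uM 4-methylumbelliferyl-alpha-D-pyranoside in 50 mM citrate/phosphate, 0.005% Tween-20, pH 5.0, 20 min at room temperature. Compounds tested up to 77 uM; AC50 from Hill fits.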
Numbers without * were called inactive; [ ] = dose if it differs, or a comment. Compounds with a hit are over-represented: about 0.52% of the library has one in this group of screens. Unless noted, the call rests on the fitted dose curve; in most records, active means well fitted curve in the direction sought with a large enough effect; inconclusive means small, poorly fitted or top-dose-only effect, or another doubt; inactive means no such curve, though single readings can be large; an effect the other way counts as inactive or inconclusive. Unless noted, on the % scale 0 is the no-effect control and ±100 the full control effect; potency means the concentration at half of the fitted maximal effect.

O=C(Nc1ccccn1)c1ccc2c(c1)OCO2 was read as aGlu spleen mod -3%, Luc counter 11µM*, GAA glycogen -8%, N370S GC mod -4%, Lamin A splicing 4%[46 µM] and GAA inh -4%.
Screening Cc1c2cnn(CC(=O)NCc3ccc(F)cc3)c(=O)c2c(C)n1Cc1cccc(Cl)c1 returned GAA glycogen -2%[76.3 µM].
Cc1ccc(NC(=O)c2ccc3c(c2)NC(=O)c2ccccc2S3)cc1 was read as GAA glycogen 1%[76.3 µM].
Screening COc1ccc(-c2cc3ncc(-c4ccccc4)c(N)n3n2)cc1 returned aGlu spleen mod -1%, Luc counter 11µM*, GAA glycogen 0%, N370S GC mod 8% and GAA inh 4%.
Screening CC(C)N(Cc1ccccc1)C(C)C (tested in a mixture with another compound) returned aGlu spleen mod 0% and N370S GC mod 1%.
For Cc1ccc(C)c(S(=O)(=O)Nc2ccc(O)cc2)c1 the results were aGlu spleen mod -4%, Luc counter 1%, GAA glycogen 12µM*, N370S GC mod -4%, Lamin A splicing inconclusive and GAA inh -1%.
`c1ccc2c(c1)Cc1cc3ccccc3nc1-2` gave aGlu spleen mod 14%, Luc counter 10µM*, GAA glycogen -7% and N370S GC mod -13%.
For CN1/C(=C/C(=O)c2cccs2)Sc2ccccc21 the results were aGlu spleen mod -1%, Luc counter 14µM*, GAA glycogen -12%, N370S GC mod 14%, Lamin A splicing -3% and GAA inh -14%.
CN(C)CC(C)(C)CNC(=O)c1ccc(Cc2nc3ccccc3[nH]2)cc1 was read as Luc counter -7%.
Screening Cc1cccc(NC(=O)c2onc3c2CCCC3)n1 returned aGlu spleen mod -8%, Luc counter 4.5µM*, GAA glycogen 6%, N370S GC mod -14%, Lamin A splicing -5% and GAA inh -6%.
Screening Oc1ccc(Br)cc1-c1nc2cnccn2c1NC1CCCC1 returned aGlu spleen mod -5%, Luc counter 4%, GAA glycogen 16µM*, N370S GC mod 5%, Lamin A splicing inconclusive and GAA inh 0%.
Screening CCC(NC(=O)Nc1cc(OC)ccc1OC)c1c(-n2cccc2)sc2c1CCN(CC)C2 (stereo unspecified) returned GAA glycogen 15%[76.3 µM] and Lamin A splicing -16%[46 µM].
CCOC(=O)c1ncc2[nH]c3cccc(OC(C)C)c3c2c1C was read as aGlu spleen mod 3%, Luc counter -1%[39.9 µM] and N370S GC mod 6%.
COc1ccc(CCNC(=O)c2c(C)oc3ncn(CC(C)C)c(=O)c23)cc1OC was read as Lamin A splicing -22%[46 µM].
Screening Clc1ccc2nc(N3CCCCC3)[nH]c2c1 returned aGlu spleen mod -1%, Luc counter -20%, GAA glycogen 2%, N370S GC mod 15%, Lamin A splicing -13% and GAA inh 6%.
COC(=O)c1nn(-c2ccc3c(c2)CCN3C(C)=O)cc1O was read as aGlu spleen mod -3%, Luc counter 11µM*, GAA glycogen 7%, N370S GC mod 10%, Lamin A splicing -2% and GAA inh 1%.
`Cc1cc(C)cc(OCC(=O)Nc2c(C)ccc3nsnc23)c1` gave GAA glycogen 16%[76.3 µM].
`Oc1ccc(-c2csc(Nc3ncccn3)n2)c(O)c1` gave aGlu spleen mod 6%, Luc counter -2%, GAA glycogen -26%, N370S GC mod -10%, Lamin A splicing inconclusive and GAA inh -2%.
